HTR5A inv ctr: HTR5A inverse agonists in luminescence cell assay, primary screen, counter-screen for OPRM1-OPRD1 heterodimer inverse agonist project, full-deck HTS | inhibition, % at 9.3 µM | HTR5A cell line, inverse agonism | hit rate 0.083% among 340,000; in the data active = inhibition mostly above about 23%, no sharp cut-off; inactive = mostly below about 18%;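 also: 0% = cells with DMSO and 100% = no-cell wells with DMSO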
Target sequence (P47898 whole entry, looked up): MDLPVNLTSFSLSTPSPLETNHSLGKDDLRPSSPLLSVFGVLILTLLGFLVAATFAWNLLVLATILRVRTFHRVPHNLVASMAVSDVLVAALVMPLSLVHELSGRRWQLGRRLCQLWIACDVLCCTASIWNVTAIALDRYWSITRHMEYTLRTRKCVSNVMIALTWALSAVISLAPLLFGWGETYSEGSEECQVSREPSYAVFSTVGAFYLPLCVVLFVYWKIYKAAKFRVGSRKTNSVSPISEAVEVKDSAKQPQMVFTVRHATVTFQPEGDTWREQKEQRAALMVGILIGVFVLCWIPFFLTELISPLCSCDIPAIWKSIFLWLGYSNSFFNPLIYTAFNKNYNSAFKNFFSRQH
OPRM1-OPRD1 inv: inverse agonists of MOR-DOR heterodimerization, primary screen, cell-based, luminescence; Mu-type opioid receptor (Homo sapiens) + Delta-type opioid receptor (Homo sapiens), …; inhibition, % at 9.3 µM; hit rate 0.21% among 340,000; cell-based MOR-DOR heterodimer luminescence, inverse agonism; in the data active = inhibition above about 22%, passing the limit was not always enough;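 also: 0% = cells with DMSO and 100% = wells without cells with DMSO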
beta cell repl: inducers of MIN6 beta-cell proliferation, primary screen, ATP luminescence, uHTS; MIN6 cells proliferation, ATPlite luminescence, 48 h; cells starved in 0.2% serum; 100% = growth in 10% serum; proliferation, % at 10 µM; hit rate 0.29% among 330,000;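 active = compounds whose signal lies at least 3.5 SD above the mean of all wells on their plate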;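 also: 0% = DMSO-treated cells in low-serum medium and 100% = 10% serum control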
MOR-DOR ag: agonists of OPRM1-OPRD1 heterodimerization, primary screen, cell-based, luminescence | Mu-type opioid receptor (Homo sapiens) + Delta-type opioid receptor (Homo sapiens), … | cells | activation, % at 9.3 µM | hit rate 0.3% among 340,000 | AID 504326, 2011;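 also: 0% = vehicle-treated cells and 100% = reference agonist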
HTR5A ag: HTR5A agonists in luminescence cell assay, primary screen, counter-screen for OPRM1-OPRD1 heterodimer agonist project, full-deck HTS. 5-hydroxytryptamine receptor 5A (Homo sapiens), P47898. cell-based. activation, % at 9.3 µM. hit rate 0.61% among 340,000. AID 504692, 2011; in the data active = activation mostly above about 9.5%, no sharp cut-off; inactive = mostly below about 7.6%;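 also: 0% = cells with vehicle only and 100% = reference agonist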
V-ATPase pH: regulators of yeast V-ATPase proton pumping, primary screen, pHLuorin cytosolic pH fluorescence; S. cerevisiae; response, % at 10 µM; hit rate 0.37% among 350,000; in the data active = response mostly above about 7.3%, no sharp cut-off; inactive = mostly below about 5.4%; also: actives read high
OPRM1-D1 ag cf: agonists of MOR-DOR heterodimerization, confirmation, cell-based, luminescence; hit rate 45% among 830; shares compounds with MOR-DOR ag; cells, luminescence complementation; activation, % at 9.3 µM; AID 504904, 2011;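 also: 0% = vehicle-treated cells and 100% = reference agonist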
HTR5A ag ctr2: HTR5A agonists in cells, counter-screen for OPRM1-OPRD1 heterodimer agonist project, cell-based, luminescence | hit rate 8% among 830 | activation, % at 9.3 µM | HTR5A agonist counterscreen | shares compounds with MOR-DOR ag; in the data active = activation above about 17%;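 also: 0% = vehicle-treated cells and 100% = reference agonist response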
Numbers without * were called inactive; i = inactive; . = no result shown. This is a sample that favours compounds with a hit; in the whole collection about 1.7% have one here. Rule as the data show it, unless noted: active = activation above about 18%; inactive = the rest.

SMILES	HTR5A inv ctr	OPRM1-OPRD1 inv	beta cell repl	MOR-DOR ag	HTR5A ag	V-ATPase pH	OPRM1-D1 ag cf	HTR5A ag ctr2
Cc1cc(C)c2c(=O)cc(C(=O)NCc3ccccc3)oc2c1	-17	3	-2	-1	5	-4	.	.
CCOC(=O)C1(CC2CCCCO2)CCN(Cc2ccccc2-c2ccco2)CC1 (stereo not drawn)	3	i	-1	379*	3	2	10	4
COC(=O)c1cc2c(n1S(=O)(=O)c1ccc(C)cc1)C(=O)C(=O)c1[nH]cc(C(=O)OCc3ccccc3)c1-2	-19	-92	.	21*	5	1	73*	12
COc1ccc(N2C(=O)CCC(C(=O)N3CCCCC3)C2c2ccc(F)cc2)cc1 (stereo not drawn)	-1	17	1	-4	5	-6	.	.
CCOC(=O)C1(Cc2ccccc2)CCN(Cc2cccn2-c2cccnc2)CC1	0	-218	-1	41*	0	3	55*	-2
CCC(OC(=O)CN1C(=O)c2ccccc2C1=O)C(=O)NC1CCCC1 (stereo not drawn)	-6	7	2	-1	2	6	.	.
CCN(CC)C(=O)C1=C(C)N(Cc2ccc(OC)cc2)C(=O)C(CC(=O)NC2CC2)C1 (stereo not drawn)	.	.	.	.	.	1	.	.
COc1ccc(/C=C/C(=O)Nc2ccc3nc4n(c(=O)c3c2)CCCC4)cc1	-33	-124	-3	27*	12*	0	16	2
Cc1cc2c(cc1C)C(=O)C(=O)N2	8	24	.	-5	-2	-4	.	.
COc1cc(C(=O)N2Cc3cc4ccccc4nc3C2C)cc(OC)c1OC (stereo not drawn)	.	.	.	.	.	3	.	.
COc1cc(CN2CCCCC2C(=O)Nc2ccc(Oc3ccccc3)nc2)ccc1O (stereo not drawn)	-3	-5	-1	1	1	-2	.	.
CN(C)C(CNC(=S)Nc1ccc(Cl)cc1)c1cccnc1 (stereo not drawn)	3	i	0	264*	0	1	-1	-1
O=C(CNc1ccc2ccccc2c1)N/N=C/c1ccc([N+](=O)[O-])o1	-22	-186	-6	38*	9.3*	-1	6	7
Cc1occc1C(=O)N/N=C/c1ccc(-c2ccccc2)cc1	-25	-111	1	20*	10	3	60*	4
CCOC(=O)C1(CCOc2ccccc2)CCN(Cc2cccc3c2OCO3)CC1	8	-93	-4	18*	-3	1	14	6
Cc1cc2oc(C(=O)N(Cc3ccccc3)C3CCS(=O)(=O)C3)c(C)c2cc1C (stereo not drawn)	-7	-216	-3	40*	6	0	21*	-4
CCOC(=O)C1(CCOc2ccccc2)CCN(Cc2ccc(OC)cc2)CC1	5	i	.	224*	-1	-2	4	7
CC(C)CC1NC(=O)N(Cc2cc(=O)n3ccsc3n2)C1=O (stereo not drawn)	7	3	0	-1	-2	-1	.	.
O=C(NCCN1CCOCC1)c1ccccc1Cl	-8	5	-2	-1	2	1	.	.
COc1ccc(C(=O)c2c(NC(C)=O)sc3c2CCN(C(=O)OC(C)(C)C)C3)cc1	.	.	1	.	.	3	.	.
Cc1ccccc1N(CC(=O)N/N=C/c1ccc(F)cc1)C(=O)c1ccccc1	-12	-158	-4	30*	8	5	46*	2
Cc1cc(-c2ccccc2)n2ncc(-c3ccccc3)c2n1	-8	-22	-3	4	3	5	.	.
NC(=Nc1nc(-c2ccccn2)cc2ccccc12)c1ccccn1	20	8	.	-2	-5	2	.	.
COc1ccccc1N1CCN(C(=O)c2sc3nc(C)nc(N4CCN(c5ccccn5)CC4)c3c2C)CC1	-42	i	-4	109*	16	-5	134*	-3
Cc1ccc2c(c1)cc1c(=O)n(CC(=O)NCCN3CCCC3)nc(C)n12	-5	15	6	-3	1	3	.	.
SMILES	HTR5A inv ctr	OPRM1-OPRD1 inv	beta cell repl	MOR-DOR ag	HTR5A ag	V-ATPase pH	OPRM1-D1 ag cf	HTR5A ag ctr2
COc1ccc(OCCN2C(=O)c3ccccc3C2=O)c([N+](=O)[O-])c1	-3	8	-3	-1	2	1	.	.
CN1C2C=C(N(CCc3c[nH]c4ccccc34)C(=O)c3ccc(Cl)cc3)CC1CC2 (stereo not drawn)	-9	i	-5	100*	0	0	138*	6
Cc1ccc2c(C)c(C(=O)N(Cc3ccccc3)C3CCS(=O)(=O)C3)oc2c1 (stereo not drawn)	-7	-195	0	35*	3	-4	-4	-2
O=C1c2[nH]nc(-c3ccccc3O)c2C(c2ccc(F)cc2)N1Cc1ccco1 (stereo not drawn)	0	-100	-6	20*	0	-2	10	2
O=C(CCN1C(=O)c2ccccc2S1(=O)=O)Nc1ccc(Cl)cc1	1	1	-1	0	0	5	.	.
Cc1cc(N2CCN(c3ccc([N+](=O)[O-])c4cccnc34)CC2)c2ccccc2n1	-5	-216	0	36*	2	1	52*	10
Oc1ccc(Br)cc1CNc1cccc2cccnc12	-3	-89	-4	19*	1	-1	-2	-9
Cc1cc(C)cc(CC(Cc2nc3ccccc3[nH]2)c2nc3ccccc3[nH]2)c1 (stereo not drawn)	-16	-376	-3	66*	-8	3	0	-2
COc1ccc(C2C(C#N)=C(N)N(c3sc4c(c3C#N)CCCC4)C3=C2C(=O)CC(C)(C)C3)cc1OC (stereo not drawn)	-5	-143	-1	23*	1	5	31*	25*

Source: PubChem
